Results as given in PubChem BioAssay (Tox21).
Where “and” joins values, the source holds several entries; their conditions need not be identical. Equal entries are not always repeated. Records with an inconclusive call do not appear. Unmarked numbers belong to inactive results. Calls of active or inactive are those of the source. Calls come from the whole dose curve; as a rule, active = well fitted inhibition curve with a large enough effect in the repeat runs; inconclusive = weak or mixed curves, or effect the other way; inactive = no such curve, though single readings can be large or run the other way.

Assay: qHTS assay to identify small molecule antagonists of the retinoic acid receptor (RAR) signaling pathway (AID 1159552; note: nearly all actives have a fitted effect of over 50% in size)
Settings: C3RL4 RARE luciferase reporter, retinol-stimulated, 6 h; series mostly up to 92.4 µM; activity, negative = inhibition: at the top concentration
Description: National Center for Advancing Translational Sciences [NCATS]
NIH Chemical Genomics Center [NCGC]
U.S. Environmental Protection Agency [EPA]
National Institutes of Environmental Health Sciences [NIEHS]
National Toxicology Program [NTP]
U.S. Food and Drug Administration [FDA]
All-trans Retinoic acid (atRA) is the potent natural metabolite of retinol and plays an important role in normal embryonic development and maintenance of cellular phenotype in adult animals. atRA is the activating ligand for the retinoic acid receptors (RARs) which form heterodimers with retinoid X receptors (RXRs) on the retinoic acid response element (RARE). Through activation of the RAR/RXRs nuclear receptors, atRA regulates the transcription of a large number of protein-coding genes and regulatory RNAs. Intracellular levels of atRA are controlled by the retinol signaling pathway (RSP) that regulates the biosynthesis and catabolism of atRA to maintain physiological levels. Chemicals that interfere with the RSP can cause abnormal intracellular levels of atRA and therefore are potential developmental toxicants. To assess compounds for the potential adverse effect on embryonic development through interfering with retinol signaling, a cell-based RARE luciferase reporter gene assay was used. C3RL4 cell line (OARSA/CFSAN/FDA, Laurel, MD) was used to screen Tox21 10K compound library for identifying inhibitors of the RSP.
Tox21 Assay Protocol Summary:
C3RL4 cells were seeded at 1,000/well in 4 uL of assay medium into white solid 1,536-well tissue culture plates (Greiner Bio-One North America Inc. Monroe, NC) using a Multidrop Combi (Thermo Scientific, Waltham, MA) dispenser. After incubation at 37 C and 5% CO2 for an overnight, 23 nL of compounds dissolved in DMSO, positive control or DMSO only were transferred by a Pintool station (Kalypsys, San Diego, CA). One ul of 1 uM (final concentration) of Retinol was added right after the compound addition by using a Flying Reagent Dispenser (FRD) (Aurora Discovery, San Diego, CA). After 6 hr incubation at 37 C and 5% CO2, 5 uL of Amplite Luciferase reagent (AAT Bioquest Inc. Sunnyvale, CA) was added to each assay plate using an FRD. Luminescence was quantified on a ViewLux plate reader (PerkinElmer, Waltham, MA) after 30 min incubation at room temperature.
% is set by controls: 0 for no effect and ±100 for the full control effect; potency is the fitted concentration of half-maximal effect.

SMILES | activity, negative = inhibition | Potency
NC(=S)c1c(Cl)cccc1Cl | -3.21% | 
Cc1nnc(-c2ccccc2)c(=O)n1N | 28.1% | 
CC(Oc1cccc(Cl)c1)C(=O)O (stereo not given) | 0.647% | 
C[C@]12CC[C@H]3[C@@H](CCC4=CC(=O)CC[C@@H]43)[C@@H]1CC[C@@H]2OC(=O)CCc1ccccc1 | -17.8% [at 42.5 µM] | 
C[C@H]1[C@@H]2Cc3ccc(O)cc3[C@@]1(C)CCN2C | -4.18% [at 240 µM] | 
CN(C)N | -0.125% | 
CN(C)c1ccc(N=O)cc1 |  | 24.4 µM (active)
COc1cc(CC(C)N)c(OC)cc1Br (stereo not given) | 1.2% | 
OCCCl | -4.07% | 
Nc1ccccc1C(=O)OCCc1ccccc1 |  | inactive
N#CC(C#N)=Cc1ccc(O)c(O)c1 | 46.9% [at 42.5 µM] | 
CC(=O)NNc1ccccc1 | 9.43% | 
CC1(C)CC(=O)CC(C)(C)N1[O] | 17% | 
CON(C)C(=O)Nc1ccc(Cl)cc1 | 57.5% | 
c1ccc2c(c1)sc1ccccc12 |  | inactive
CCC1(CC)C(=O)NC(=O)NC1=O | 15.2% [at 42.5 µM] | 
O=C(O)CCCOc1ccc(Cl)cc1Cl |  | inactive
CCCCCBr | 15% | 
Cc1cnc(C2=NC(C)(C(C)C)C(=O)N2)c(C(=O)O)c1 (stereo not given) | 7.18% | 
COC(=O)C1(O)c2ccccc2-c2ccccc21 | -16.2% | 

SMILES | activity, negative = inhibition | Potency
CCOP(=S)(S)OCC | 4.34% | 
CCOC(=O)c1cncn1C(C)c1ccccc1 (stereo not given) | -2.11% [at 42.5 µM] | 
O=C(O)COc1cc(Cl)c(Cl)cc1Cl |  | inactive
C[C@H]1O[C@H](OC2[C@@H](O)[C@@H](O)C(O)[C@H](O)[C@H]2O)[C@@H](N)C[C@@H]1N=C(N)C(=O)O (stereo not given in full) | -10.3% | 
Cc1ncc(C[n+]2csc(CCO)c2C)c(N)n1 | -6.42% | 
CCC1CCC(=O)O1 (stereo not given) | 16.5% | 
N#CC(C#N)=C(C#N)C#N | -8.72% | 
CCCCC#N | 43.7% | 
C=CC(=O)OCC | -2.01% | 
FC(Cl)(Cl)C(F)(Cl)Cl | -2.96% | 
CCC(C)Cl (stereo not given) | 32.9% | 
C=CC(C)(CCC=C(C)C)OC(=O)c1ccccc1N (stereo not given) | -5.25% | 
Nc1ccc2c(c1)Cc1ccccc1-2 | 66.4% | 
CN1CC[C@]23c4c5ccc(O)c4O[C@H]2[C@@H](O)CC[C@H]3[C@H]1C5 | 16.9% | 
O=C(Cc1ccccc1)OCCc1ccccc1 | 67.4% | 
CCOc1cccc(C2(N3CCN(c4ccccc4)CC3)CCC(C)CC2)c1 (stereo not given) | 37.2% | 
CCCCNC(=O)OCC#CI |  | 43.1 µM (active) and 54.5 µM (active)
O=C=NC1CCCCC1 | 31.6% | 
CC(C)(C)N(NC(=O)c1ccc(Cl)cc1)C(=O)c1ccccc1 | -2.37% | 
N#CC1(N=NC2(C#N)CCCCC2)CCCCC1 | -4.41% | 
